Test results taken from PubChem BioAssay AID1259240 (Keith Lab, Institute of Cancer Science, University of …, 2017).
Activity calls are given as the source filed them. Cut-off read from the data, not from the text of the source: active = fold change mostly below about -2 (no sharp cut-off); inactive = mostly above about -1.8.

assay: TERT promoter activity modulators, primary screen, cell-based, luciferase reporter, human (AID 1259240); details: A2780 TERT promoter luciferase reporter, 16 h; at 20 µM, fold versus average of vehicle-only wells

| SMILES | fold change | outcome |
| --- | --- | --- |
| COc1cccc2cc(S(=O)(=O)c3ccccc3)c(=O)oc12 | 1.83 (inactive) |  |
| COc1cccc(CNc2nc3ccccc3n3cnnc23)c1 | 1.12 (inactive) |  |
| CC(=O)c1sc2nc(-c3ccc(Br)cc3)cn2c1C | -17 (active) |  |
| CCOC(=O)C1=C(CS(=O)(=O)c2ccc(C)cc2)NC(=O)NC1c1ccc(OC)cc1OC (centres undefined) | -1.29 (inactive) |  |
| Cn1c(=O)c2c(SCC(=O)Nc3ccc4c(c3)OCO4)nc(-c3ccco3)nc2n(C)c1=O | 1.03 (inactive) |  |
| CCN1CCCC1CNC(=O)CN1C(=O)COc2ccc(S(=O)(=O)N3CCC(C)CC3)cc21 (centres undefined) | 1.28 (inactive) |  |
| CCOC(=O)c1c(C)n(C)c2ccc(OCC(O)CN3CCCCC3C)cc12 (centres undefined) | -2.14 (active) |  |
| CCOc1ccc(-n2c(O)cnc2Nc2nc(C)cc(C)n2)cc1 | -1.65 (inactive) |  |
| Clc1ccc2c(c1)C1CC(c3ccccc3)=NN1C(c1ccncc1)O2 (centres undefined) | -1.13 (inactive) |  |
| COc1ccccc1Nc1nc(N)nc(CN2CCN(C)CC2)n1 | -3.68 (active) |  |
| Cc1ccccc1N1CC(O)(c2ccccc2)[N+]2=C1SCCC2 (centres undefined) | -1.05 (inactive) |  |
| COc1cccc(-c2cc(N)n(S(=O)(=O)c3cccc4nsnc34)n2)c1 | 1.15 (inactive) |  |
| Cn1c(=O)oc2cc(S(=O)(=O)N3CCCC(C(=O)NCCN4CCCC4)C3)ccc21 (centres undefined) | 1.73 (inactive) |  |
| COC(=O)c1sc2ccccc2c1N | 1.26 (inactive) |  |
| O=C(O)c1cc(S(=O)(=O)O)cc(Nc2c3ccccc3nc3ccccc23)c1O | -1.04 (inactive) |  |
| O=c1c2ccccc2[nH]c(=S)n1CCCN1CCc2ccccc2C1 | -2.32 (active) |  |
| Cc1cc(C)cc(N2CN=c3s/c(=C4\C(=O)Nc5ccccc54)c(=O)n3C2)c1 | -1.15 (inactive) |  |
| Cn1c(=O)oc2cc(S(=O)(=O)N3CCCC(C(=O)NC4CCCCCCC4)C3)ccc21 (centres undefined) | 1.03 (inactive) |  |
| O=C(CCC(=O)NC1CCCC1)NNc1nc2ccccc2c2nc(-c3ccccc3)nn12 | -1.47 (inactive) |  |
| NC(=O)c1c(NC(=O)c2cc(-c3ccc(O)cc3)on2)sc2c1CCCC2 |  | inactive |

| SMILES | fold change | outcome |
| --- | --- | --- |
| N=C1/C(=C/c2ccc(SCc3ccco3)o2)C(=O)N=C2SC=C(c3ccccc3)N12 | -1.25 (inactive) |  |
| c1ccc(N2CCN(c3nc4ccccc4n4cnnc34)CC2)cc1 | 1.17 (inactive) |  |
| CS(=O)(=O)Nc1ccc(C2=NN(C(=O)c3ccco3)C(c3ccco3)C2)cc1 (centres undefined) | 1.01 (inactive) |  |
| CCNc1nc(C(=O)O)nc(N2CCOCC2)n1 | -1.25 (inactive) |  |
| Cc1cc(C)cc(N(CC(=O)NCc2cccs2)S(=O)(=O)c2c(C)[nH]c(=O)[nH]c2=O)c1 | -2.11 (active) |  |
| C=CCN(C(=O)C1CCC(CNS(=O)(=O)c2cccc3nsnc23)CC1)C1CCCCC1 (centres undefined) | -1.05 (inactive) |  |
| COCCn1c(SCC(=O)Nc2nnc(C)s2)nc2c(c1=O)SC(C)C2 (centres undefined) | 1.17 (inactive) |  |
| CCC1(C)Cc2ccccc2-c2nc(NCCO)n(-c3ccccc3)c(=O)c21 (centres undefined) | -1.48 (inactive) |  |
| COc1ccc2cc3c(N)nn(C(=O)CCS(=O)(=O)c4ccccc4)c3nc2c1 | -1.33 (inactive) |  |
| Cn1c2ccccc2c2cnn(CC(=O)N3CCN(C4CCCCC4)CC3)c(=O)c21 | -1.05 (inactive) |  |
| COC(=O)CN1C(=O)CN(c2nc(C)cc(C)n2)C1=O | -1.08 (inactive) |  |
| CCN1C(=O)N(CC)C2C1N(C(C)=O)C(=O)N2C(C)=O (centres undefined) | -1.76 (inactive) |  |
| CCOC(=O)N1CCC(Nc2ccc3nncn3n2)CC1 | -1.14 (inactive) |  |
| COc1cc2c(c(OC)c1)C(c1cccc3ccccc13)CC(=O)N2 (centres undefined) | -1.05 (inactive) |  |
| CN(C(=O)Cn1c(=O)n(CCCS(=O)(=O)C2CCCCC2)c(=O)c2ccccc21)c1ccccc1 | -1.1 (inactive) |  |
| CCCCNc1nc2c(c(=O)[nH]c(=O)n2C)n1CCO | -1.67 (inactive) |  |
| CC(=O)NCCNC(=O)c1cccn2c(=O)c3c4c(sc3nc12)CCCC4 | -1.41 (inactive) |  |
| Cc1nc2c3ccccc3nc(NNC(=O)CCC(=O)N3CCCC(C)C3)n2n1 (centres undefined) | -1.02 (inactive) |  |
| O=C(CC1(O)C(=O)Nc2ccccc21)c1cc2ccccc2o1 (centres undefined) | 1.08 (inactive) |  |
